In the supplement of paper PMC11006884:
Of roughly 6,500 targets only a part is listed; those with a hit were picked by preference. About 2% of all pairs of compound and target were hits. A number with no mark means an inactive call.

These targets were tested with COC(=O)C#Cc1ccccc1 [methyl 3-phenylpropiolate] (assay: log2 ratio of iodoacetamide-alkyne labeling of the cysteine site, DMSO over compound (competition); higher = stronger covalent engagement of the cysteine by the compound, active = 1 or more). Conditions: 500 µM; treatment time 1 h; system: HEK293T cell lysate.
Procedure, shortened: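 HEK293T lysate (2 mg/mL) was incubated with electrophile (500 µM) or vehicle for 1 h at ambient temperature and then with iodoacetamide alkyne for 1 h. Labelled proteins were clicked to sCIP-TMT reagents, pooled, digested, enriched on streptavidin and measured by Orbitrap Eclipse LC-MS/MS with FAIMS, with FragPipe quantification. The per-cysteine log2 competition ratio is mean control-channel reporter intensity over mean compound-channel reporter intensity. Across three replicates with duplicate channels, cysteines quantified in only one replicate were excluded.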

Chain of UniProt P46940 (P46940 whole entry, looked up): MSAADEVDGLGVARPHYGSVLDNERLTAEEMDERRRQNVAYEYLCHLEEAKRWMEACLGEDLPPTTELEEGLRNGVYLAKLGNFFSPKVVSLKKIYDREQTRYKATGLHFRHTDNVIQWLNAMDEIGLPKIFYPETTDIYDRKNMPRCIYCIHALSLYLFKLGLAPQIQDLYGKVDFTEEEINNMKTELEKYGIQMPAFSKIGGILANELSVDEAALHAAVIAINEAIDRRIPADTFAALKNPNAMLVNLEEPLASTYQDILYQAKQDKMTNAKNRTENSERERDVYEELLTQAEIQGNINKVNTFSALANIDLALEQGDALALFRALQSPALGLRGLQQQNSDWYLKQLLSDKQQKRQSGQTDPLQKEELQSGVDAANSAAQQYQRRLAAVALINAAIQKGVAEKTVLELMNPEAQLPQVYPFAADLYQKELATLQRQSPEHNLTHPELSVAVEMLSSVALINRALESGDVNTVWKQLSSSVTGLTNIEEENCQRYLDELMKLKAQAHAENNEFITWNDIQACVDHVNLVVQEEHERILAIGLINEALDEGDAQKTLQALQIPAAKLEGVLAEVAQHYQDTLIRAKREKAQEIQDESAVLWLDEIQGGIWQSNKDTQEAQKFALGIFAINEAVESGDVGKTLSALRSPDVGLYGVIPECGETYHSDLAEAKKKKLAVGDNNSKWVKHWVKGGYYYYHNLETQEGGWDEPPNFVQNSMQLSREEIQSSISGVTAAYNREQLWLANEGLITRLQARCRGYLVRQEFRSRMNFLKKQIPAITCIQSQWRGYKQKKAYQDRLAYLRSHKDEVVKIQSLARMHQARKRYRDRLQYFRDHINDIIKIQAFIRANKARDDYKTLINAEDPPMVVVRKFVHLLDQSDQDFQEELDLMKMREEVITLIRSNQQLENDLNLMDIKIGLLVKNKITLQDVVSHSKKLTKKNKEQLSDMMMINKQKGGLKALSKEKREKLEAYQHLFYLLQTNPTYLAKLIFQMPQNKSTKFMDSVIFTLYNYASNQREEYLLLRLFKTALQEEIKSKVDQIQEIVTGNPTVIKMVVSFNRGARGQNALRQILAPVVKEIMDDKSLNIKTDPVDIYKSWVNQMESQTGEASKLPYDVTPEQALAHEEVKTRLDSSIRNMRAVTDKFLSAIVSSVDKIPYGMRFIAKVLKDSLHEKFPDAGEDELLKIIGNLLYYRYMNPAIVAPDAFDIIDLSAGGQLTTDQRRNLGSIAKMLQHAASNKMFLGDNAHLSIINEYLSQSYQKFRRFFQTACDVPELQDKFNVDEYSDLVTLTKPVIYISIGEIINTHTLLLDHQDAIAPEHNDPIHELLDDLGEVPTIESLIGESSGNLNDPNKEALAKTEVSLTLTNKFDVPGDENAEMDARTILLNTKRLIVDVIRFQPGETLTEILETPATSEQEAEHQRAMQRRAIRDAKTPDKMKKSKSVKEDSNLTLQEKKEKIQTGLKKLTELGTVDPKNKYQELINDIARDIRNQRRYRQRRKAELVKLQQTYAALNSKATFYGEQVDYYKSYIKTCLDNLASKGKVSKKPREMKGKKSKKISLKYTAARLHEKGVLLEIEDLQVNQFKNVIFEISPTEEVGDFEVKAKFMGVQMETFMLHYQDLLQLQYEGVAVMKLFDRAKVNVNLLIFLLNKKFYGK
Chain of UniProt P09543 (P09543 whole entry, looked up): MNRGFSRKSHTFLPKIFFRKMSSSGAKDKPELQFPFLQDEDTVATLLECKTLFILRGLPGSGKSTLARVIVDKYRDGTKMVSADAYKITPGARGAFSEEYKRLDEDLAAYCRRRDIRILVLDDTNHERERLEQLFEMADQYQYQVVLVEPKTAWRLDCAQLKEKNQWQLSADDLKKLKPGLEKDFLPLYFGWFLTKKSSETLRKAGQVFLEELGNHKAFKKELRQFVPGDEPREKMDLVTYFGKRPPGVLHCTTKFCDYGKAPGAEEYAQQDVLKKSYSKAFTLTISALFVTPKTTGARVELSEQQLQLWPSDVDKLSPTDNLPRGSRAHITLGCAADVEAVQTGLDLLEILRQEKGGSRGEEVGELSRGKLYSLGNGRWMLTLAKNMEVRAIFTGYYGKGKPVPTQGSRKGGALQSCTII
Chain of UniProt P20700 (P20700 whole entry, looked up): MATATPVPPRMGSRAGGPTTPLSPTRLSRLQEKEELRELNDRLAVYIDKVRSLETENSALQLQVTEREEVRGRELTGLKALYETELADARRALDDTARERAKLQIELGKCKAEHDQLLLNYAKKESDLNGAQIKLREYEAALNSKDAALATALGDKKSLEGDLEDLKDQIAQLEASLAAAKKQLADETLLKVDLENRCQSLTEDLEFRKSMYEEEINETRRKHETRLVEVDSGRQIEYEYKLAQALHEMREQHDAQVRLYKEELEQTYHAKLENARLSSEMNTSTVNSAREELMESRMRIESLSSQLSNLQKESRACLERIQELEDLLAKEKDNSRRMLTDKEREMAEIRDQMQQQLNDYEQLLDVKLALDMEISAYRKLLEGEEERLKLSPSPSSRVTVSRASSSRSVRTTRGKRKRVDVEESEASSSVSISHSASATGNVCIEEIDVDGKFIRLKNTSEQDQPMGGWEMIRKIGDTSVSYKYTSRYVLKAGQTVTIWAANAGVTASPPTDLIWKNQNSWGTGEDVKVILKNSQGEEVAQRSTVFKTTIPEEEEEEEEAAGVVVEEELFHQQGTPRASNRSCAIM
Chain of UniProt O95861 (O95861 whole entry, looked up): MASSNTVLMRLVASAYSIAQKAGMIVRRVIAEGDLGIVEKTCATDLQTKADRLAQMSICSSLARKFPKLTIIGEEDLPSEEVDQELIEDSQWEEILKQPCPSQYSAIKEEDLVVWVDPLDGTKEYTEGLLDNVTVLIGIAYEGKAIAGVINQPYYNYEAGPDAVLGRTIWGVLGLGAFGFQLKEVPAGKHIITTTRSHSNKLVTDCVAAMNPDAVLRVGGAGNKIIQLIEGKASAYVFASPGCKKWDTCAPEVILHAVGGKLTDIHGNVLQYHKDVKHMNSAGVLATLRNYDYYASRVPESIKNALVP
Chain of UniProt P37802 (P37802 whole entry, looked up): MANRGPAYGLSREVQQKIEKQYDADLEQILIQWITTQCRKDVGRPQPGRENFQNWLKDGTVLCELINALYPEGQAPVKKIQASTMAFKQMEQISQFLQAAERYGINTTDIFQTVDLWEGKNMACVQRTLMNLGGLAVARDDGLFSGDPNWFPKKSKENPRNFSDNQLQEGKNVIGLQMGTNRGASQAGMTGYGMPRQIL
Chain of UniProt P20810 (P20810 whole entry, looked up): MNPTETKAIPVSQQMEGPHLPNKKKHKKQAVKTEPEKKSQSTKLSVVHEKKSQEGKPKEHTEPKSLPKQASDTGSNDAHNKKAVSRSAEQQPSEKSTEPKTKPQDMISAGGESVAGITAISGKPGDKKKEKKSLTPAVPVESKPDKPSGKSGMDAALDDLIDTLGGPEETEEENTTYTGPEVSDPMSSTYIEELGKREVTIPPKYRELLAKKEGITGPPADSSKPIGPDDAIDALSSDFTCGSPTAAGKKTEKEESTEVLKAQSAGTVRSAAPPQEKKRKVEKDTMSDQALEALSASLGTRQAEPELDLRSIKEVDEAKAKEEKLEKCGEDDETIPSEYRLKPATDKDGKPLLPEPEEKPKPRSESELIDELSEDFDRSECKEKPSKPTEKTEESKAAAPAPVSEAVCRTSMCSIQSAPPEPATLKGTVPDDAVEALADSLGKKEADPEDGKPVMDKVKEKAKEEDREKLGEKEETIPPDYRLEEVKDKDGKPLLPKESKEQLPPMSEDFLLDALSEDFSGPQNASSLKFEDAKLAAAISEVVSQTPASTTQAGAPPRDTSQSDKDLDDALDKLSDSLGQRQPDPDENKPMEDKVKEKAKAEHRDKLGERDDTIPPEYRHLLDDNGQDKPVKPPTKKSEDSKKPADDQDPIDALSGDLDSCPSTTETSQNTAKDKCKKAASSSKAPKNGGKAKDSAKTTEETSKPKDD
Chain of UniProt P51116 (P51116 whole entry, looked up): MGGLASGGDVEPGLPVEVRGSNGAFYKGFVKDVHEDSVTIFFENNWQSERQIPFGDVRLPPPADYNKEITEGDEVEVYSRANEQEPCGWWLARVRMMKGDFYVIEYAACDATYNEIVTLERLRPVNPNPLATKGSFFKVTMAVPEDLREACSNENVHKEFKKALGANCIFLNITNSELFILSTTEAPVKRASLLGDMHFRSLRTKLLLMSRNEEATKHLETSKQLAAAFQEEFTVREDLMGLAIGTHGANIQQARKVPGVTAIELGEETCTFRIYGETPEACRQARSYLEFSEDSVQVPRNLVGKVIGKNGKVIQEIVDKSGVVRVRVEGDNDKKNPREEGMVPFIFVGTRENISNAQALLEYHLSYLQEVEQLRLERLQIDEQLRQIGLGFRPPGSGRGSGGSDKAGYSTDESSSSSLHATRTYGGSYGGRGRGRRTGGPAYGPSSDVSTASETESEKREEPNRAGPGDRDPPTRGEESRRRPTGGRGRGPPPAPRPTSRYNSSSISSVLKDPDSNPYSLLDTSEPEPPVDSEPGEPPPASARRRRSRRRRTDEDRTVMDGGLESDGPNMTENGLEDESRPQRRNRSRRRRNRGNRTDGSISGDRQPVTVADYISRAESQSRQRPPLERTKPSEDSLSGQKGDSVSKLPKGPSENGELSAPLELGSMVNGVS
Chain of UniProt P30566 (P30566 whole entry): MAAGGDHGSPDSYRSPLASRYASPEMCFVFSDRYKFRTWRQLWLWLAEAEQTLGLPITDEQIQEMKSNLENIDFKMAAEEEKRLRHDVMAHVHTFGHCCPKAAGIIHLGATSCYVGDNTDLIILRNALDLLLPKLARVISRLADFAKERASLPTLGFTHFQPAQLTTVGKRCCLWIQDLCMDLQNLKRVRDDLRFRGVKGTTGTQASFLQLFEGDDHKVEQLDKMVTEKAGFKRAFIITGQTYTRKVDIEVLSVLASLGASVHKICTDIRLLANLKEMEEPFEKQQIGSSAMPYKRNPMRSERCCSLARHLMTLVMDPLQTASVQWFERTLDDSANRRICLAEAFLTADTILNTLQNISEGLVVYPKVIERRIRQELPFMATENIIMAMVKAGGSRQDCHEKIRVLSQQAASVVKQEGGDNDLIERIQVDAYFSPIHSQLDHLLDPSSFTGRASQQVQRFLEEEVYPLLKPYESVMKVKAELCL

Q: For RPL3 C253 (UniProt P39023), which “log2 ratio of iodoacetamide-alkyne labeling” value (“log2 ratio” for short) is on record?
A: The value was 0.582.

Q: Which “log2 ratio” value does the source give for GMPS C631 (UniProt P49915) here?
A: The value was 0.369.

Q: With EEF2 C369 (UniProt P13639) as the target, how does the “log2 ratio” value read?
A: The value was 0.24.

Q: Which “log2 ratio” value does the source give for UniProt O96017_C539 here?
A: Its value is 0.494.

Q: Which “log2 ratio” value does the source give for MTOR C300 (UniProt P42345) here?
A: The value was 0.376.

Q: With UniProt P49753_C401 as the target, how does the “log2 ratio” value read?
A: The value was 0.0763.

Q: ACADSB C175 (UniProt P45954) was tested. Which “log2 ratio” value did it give?
A: The value was 0.109.

Q: With UniProt P0CG30_C105 as the target, how does the “log2 ratio” value read?
A: Its value is -0.204.

Q: EEF2 C557 (UniProt P13639) was tested. Which “log2 ratio” value did it give?
A: Its value is -0.298.

Q: PCYT1A C73 (UniProt P49585) was tested. Which “log2 ratio” value did it give?
A: The value was 0.921.

Q: Which “log2 ratio” value does the source give for CNP C111 (UniProt P09543) here?
A: Its value is 0.0267.

Q: How did the “log2 ratio” value turn out when EEF2 C812 (UniProt P13639) was run?
A: The value was 0.148.

Q: How did the “log2 ratio” value turn out when ATIC C363 (UniProt P31939) was run?
A: Its value is 0.3.

Q: How did the “log2 ratio” value turn out when UniProt P49591_C438 was run?
A: Its value is 0.0645.

Q: NF1 C383 (UniProt P21359) was tested. Which “log2 ratio” value did it give?
A: Its value is 0.376.

Q: PML C338 (UniProt P29590) was tested. Which “log2 ratio” value did it give?
A: Its value is 0.413.

Q: How did the “log2 ratio” value turn out when AARS C723 (UniProt P49588) was run?
A: Its value is 0.264.

Q: For MBD3 C266 (UniProt O95983), which “log2 ratio” value is on record?
A: The value was 0.0164.

Q: For IDH3G C81 (UniProt P51553), which “log2 ratio” value is on record?
A: Its value is 0.412.

Q: With TCP1 C218 (UniProt P17987) as the target, how does the “log2 ratio” value read?
A: Its value is 0.0267.

Q: FXR2 C270 (UniProt P51116) was tested. Which “log2 ratio” value did it give?
A: Its value is 0.306.

Q: How did the “log2 ratio” value turn out when ENO1 C389 (UniProt P06733) was run?
A: The value was 0.125.

Q: EEF2 C651 (UniProt P13639) was tested. Which “log2 ratio” value did it give?
A: The value was 0.0919.

Q: How did the “log2 ratio” value turn out when SSB C18 (UniProt P05455) was run?
A: The value was -0.139.

Q: LMNB1 C198 (UniProt P20700) was tested. Which “log2 ratio” value did it give?
A: Its value is 0.109.

Q: PABPC1 C128 (UniProt P11940) was tested. Which “log2 ratio” value did it give?
A: Its value is -0.0389.

Q: For POLR1A C613 (UniProt O95602), which “log2 ratio” value is on record?
A: Its value is 0.472.

Q: For DSP C174 (UniProt P15924), which “log2 ratio” value is on record?
A: Its value is 1.06 (active).

Q: With MAP1B C1228 (UniProt P46821) as the target, how does the “log2 ratio” value read?
A: Its value is 0.169.

Q: Which “log2 ratio” value does the source give for UniProt P49459_C88 here?
A: Its value is 0.243.

Q: How did the “log2 ratio” value turn out when MTHFD1 C143 (UniProt P11586) was run?
A: Its value is -0.0254.

Q: With ADSL C27 (UniProt P30566) as the target, how does the “log2 ratio” value read?
A: The value was 0.0306.

Q: Which “log2 ratio” value does the source give for BPNT1 C206 (UniProt O95861) here?
A: The value was 0.27.

Q: How did the “log2 ratio” value turn out when CCT4 C252 (UniProt P50991) was run?
A: The value was -0.0169.

Q: Which “log2 ratio” value does the source give for IQGAP1 C781 (UniProt P46940) here?
A: The value was 0.821.

Q: For CAST C413 (UniProt P20810), which “log2 ratio” value is on record?
A: The value was 0.756.

Q: For TAGLN2 C38 (UniProt P37802), which “log2 ratio” value is on record?
A: Its value is -0.0194.
